From PubChem BioAssay
Pf growth 48h – Primary qHTS for delayed death inhibitors of the malarial parasite plastid, 48 hour incubation | P. falciparum luciferase growth in erythrocytes, 48 h | Potency, µM (top dose mostly 28.7 µM), for the others: at the highest dose activity change, negative = inhibition, most hits filed as inhibitors | actives 5.9% (n = 310,000) | AID 504832, 2011; also: potency is read from the fitted curve at half-maximal effect; % is scaled to controls: 0 for no effect and ±100 for the full control effect
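Luminescence readout; reporter = integrated firefly luciferase in P. falciparum. RBC culture at 2% hematocrit, 0.1% parasitemia final, 37 C/5% CO2; decreased signal taken as growth inhibition.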
HCV inhibitor – qHTS Assay for Inhibitors of Hepatitis C Virus (HCV). Potency, µM (top dose mostly 41.8 µM), for inactives: at the top dose activity change, negative = inhibition, hits mostly inhibitors. actives 3.4% (n = 340,000). Huh7.5.1 HCVcc-Cre infection, luciferase reporter, 44 h; also: potency is read from the fitted curve at half-maximal effect; % is scaled to controls: 0 for no effect and ±100 for the full control effect
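Whole-lifecycle infectious HCVcc-Cre system; cells 1,000/well, compound then virus (~0.5 moi) added 4 h after plating, 44 h culture. Luciferase read 15 sec following 15 min substrate incubation, room temp.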
Pf growth 96h – Primary qHTS for delayed death inhibitors of the malarial parasite plastid, 96 hour incubation; P. falciparum luciferase reporter growth, 96 h; Potency, µM (doses to about 28.7 µM), for the others: at the highest dose activity change, negative = inhibition, most hits filed as inhibitors; actives 6.9% (n = 320,000); also: potency is read from the fitted curve at half-maximal effect; % is scaled to controls: 0 for no effect and ±100 for the full control effect
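Plates of compound plus infected erythrocytes (2% hematocrit, 0.05% parasitemia final) incubate 96 hours, 37 C, 5% CO2. Detection reagent added; reduced luminescence from the parasites' luciferase reporter flags inhibition.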
Cycloheximide cs – Cycloheximide Counterscreen for Small Molecule Inhibitors of Shiga Toxin | cell reporter, cycloheximide protein synthesis inhibition counterscreen | max response, % | actives 12% (n = 300,000); in the data active = max response mostly above about 13%, no sharp cut-off; inactive = mostly below about 14%; also: read at 38.3 µM for the half of the compounds with a filed dose; 0% is about no effect
Shiga toxin inh – A qHTS for Small Molecule Inhibitors of Shiga Toxin; Vero cells, Shiga toxin protein synthesis inhibition reporter; inhibition, % at 38.7 µM; actives 9.2% (n = 290,000); in the data active = inhibition mostly above about 28%, no sharp cut-off; inactive = mostly below about 43%; also: 0% is about no effect
HCMV inh – qHTS Assay for inhibitors of the human cytomegalovirus (HCMV) | activity change, negative = inhibition, % at 57.5 µM | actives 4.5% (n = 410,000) | HFF cells, HCMV-luciferase reporter, 72 h; hits give low values; in the data active = activity change below about -60%; inconclusive = no clear call, values can overlap the other calls; inactive = above about -39%; also: % is scaled to controls: 0 for no effect and ±100 for the full control effect
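Inhibition of viral replication was scored as loss of reporter luminescence in HFFs infected with HCMV-luciferase (MOI 1 PFU/cell) for 72 h; compounds tested at 2 doses, normalized to buffer and Salinomycin controls.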
An asterisk follows results filed as active; u = inconclusive; x = not tested or not shown; [ ] = remark or other dose. Most compounds without a hit are left out; they make up all but 21% or so of the library. Unless noted, calls follow the shape of the dose curve; as a rule, active = well fitted inhibition curve with a large enough effect; inconclusive = small, poorly fitted or top-dose-only effect, or another doubt; inactive = no such curve, though single readings can be large or run the other way.

SMILES	Pf growth 48h	HCV inhibitor	Pf growth 96h	Cycloheximide cs	Shiga toxin inh	HCMV inh
Cc1ccc(CNC(=O)C2CCC(=O)N2Cc2ccc(C)cc2)cc1 (stereo not drawn)	-3%[0.00184 µM]	12%	-17%	-5	-18	-1
CC(C)(C)c1ccc(-c2nnc3sc(-c4ccncc4)nn23)cc1	u	u	2%	14*	34	-26
CNCC(O)c1ccc(OC(=O)C(C)(C)C)c(OC(=O)C(C)(C)C)c1 (stereo not drawn)	u	u	u	x	x	-3
C/[N+]([O-])=C\c1cccc(OCCN2CCN(c3ncc(C(F)(F)F)cc3Cl)CC2)c1	15%[0.00184 µM]	25µM*	6%	-6	-6	-74*
COc1ccc(-c2cc(=O)oc3c(C)c(OCC(=O)Nc4cccnc4)ccc23)cc1	4%	u	27%	11	-2	29
O=[N+]([O-])c1ccc2c(c1)C(=NO)c1cc(Cl)c(Cl)cc1-2	x	11µM*	x	x	x	u
C1=C[C@H]2CC[C@@H]1N(c1ccccc1)O2	x	-4%	x	x	x	9
O=C(NC1CCCCCC1)c1cc2c(Cl)nc3ccccc3c2s1	x	x	x	x	x	-1
Cc1c(Cl)cccc1NC(=O)N1CCCN(c2nc(-c3ccccc3)ns2)CC1	-29%	u	u	18	-8	-70*
